# Reference: PubChem BioAssay (Tox21)
# “And” between values parts separate entries of the source, which are not always exact repeats. Equal values may be shown once. Records with an inconclusive call do not appear. Entries that show only a call come without a potency. Some structures have more than one record in an assay (separate samples or runs), and their calls can disagree. The source made the active and inactive calls. Unless noted, calls come from the whole dose curve; as a rule, active = well fitted curve in the direction sought with a large enough effect in the repeat runs; inconclusive = weak or mixed curves; inactive = no such curve, though single readings can be large; an effect the other way counts as inactive or inconclusive.
# Experiments:
# [1] = qHTS assay to identify aromatase inhibitors - cell viability counter screen (AID 743084);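 note: cells stimulated with testosterone during compound exposure; nearly all actives have a fitted effect of over 55% in size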; note: potency is the fitted concentration of half-maximal effect
# [2] = target: Aryl hydrocarbon receptor (Homo sapiens) (UniProt P35869); assay: qHTS assay to identify small molecule that activate the aryl hydrocarbon receptor (AhR) signaling pathway (AID 743085); note: nearly all actives have a fitted effect of over 15% in size; note: potency is the fitted concentration of half-maximal effect;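 for activation: HG2L7.5c1 human HepG2 liver cells with stably integrated DRE-driven firefly reporter; series mostly up to about 70 µM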
# Summary of the method: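 Stably transfected human liver carcinoma cells (HG2L7.5c1; 20 DRE-firefly luciferase) were incubated 5 h, dosed, and kept 24 h at 37C. Agonism was scored from increased luciferase luminescence.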
# [3] = qHTS assay to identify small molecule that activate the aryl hydrocarbon receptor (AhR) signaling pathway - cell viability counter screen (AID 743086); note: nearly all actives have a fitted effect of over 45% in size; note: potency is the fitted concentration of half-maximal effect
# Summary of the method: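 HepG2-AhR-luc (HG2L7.5c1) cells, 4000/well, treated 24 h at 37 C with compound; viability measured as CellTiter-Fluor fluorescence after 30 min in the same wells as the luciferase read.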
# [4] = qHTS assay for small molecule agonists of the antioxidant response element (ARE) signaling pathway (AID 743202; active = well fitted activation curve with a large enough effect in the signal ratio in the repeat runs, not every such curve was filed as active; the % refers to the signal ratio)
# Summary of the method: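 HepG2 ARE-bla reporter line, 2,000 cells/well; 5 h preincubation 37 C/5% CO2; compound (DMSO) 16 h 37 C; B/G FRET substrate 2 h RT; fluorescence intensity.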
# [5] = qHTS assay for small molecule agonists of the antioxidant response element (ARE) signaling pathway - cell viability counter screen (AID 743203; calls by dose curve; note: nearly all actives have a fitted effect of over 55% in size; note: potency is the fitted concentration of half-maximal effect)
# Summary of the method: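 Viability counter screen: stably transfected ARE-bla HepG2 line, 16 hrs compound exposure at 37C/5% CO2, ATP-based CellTiter-Glo luminescence measured in the reporter wells.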
# [6] = qHTS assay for small molecule activators of the heat shock response signaling pathway - cell viability counter screen (AID 743209); note: nearly all actives have a fitted effect of over 50% in size; note: potency is the fitted concentration of half-maximal effect
# Summary of the method: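 Viability of HSE-bla HeLa cells is measured with CellTiter-Glo in the wells already used for the reporter read. Compound exposure lasts 5 h at 37 C, and luminescence is read after 30 min at room temperature.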
# [7] = qHTS assay for small molecule activators of the heat shock response signaling pathway (AID 743210; active = well fitted activation curve with a large enough effect in the signal ratio in the repeat runs, with a control signal flat, not every such curve was filed as active; the % refers to the signal ratio;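 note: HeLa cells with beta-lactamase reporter driven by heat shock elements; series mostly up to about 63 µM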)
# Summary of the method: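 Beta-lactamase reporter read-out: FRET substrate fluorescence after 2.5 h at RT, following 5 h compound treatment at 37 C of HeLa cells carrying HSE-driven bla reporter; quantitative HTS format.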
# [8] = qHTS assay to identify small molecule agonists of the peroxisome proliferator-activated receptor delta (PPARd) signaling pathway - cell viability counter screen (AID 743211); note: nearly all actives have a fitted effect of over 55% in size; note: potency is the fitted concentration of half-maximal effect
# Summary of the method: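 In the same wells used for beta-lactamase reporter measurement, cytotoxicity is scored by CellTiter-Glo. HEK293H PPARd-bla cells receive compound for 17 h at 37C following a 5 h settling period.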
# [9] = qHTS assay to identify small molecule antagonists of the peroxisome proliferator-activated receptor delta (PPARd) signaling pathway - cell viability counter screen (AID 743213); note: nearly all actives have a fitted effect of over 50% in size; note: potency is the fitted concentration of half-maximal effect
# Summary of the method: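 HEK293H cells with the PPARd UAS-bla reporter, co-treated 17 h at 37 C with compounds and L165041 (300 nM final), were lysed with CellTiter-Glo. Luminescence indicated viable cell content.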
# [10] = qHTS assay to identify small molecule agonists of the farnesoid-X-receptor (FXR) signaling pathway - cell viability counter screen (AID 743218); note: nearly all actives have a fitted effect of over 45% in size; note: potency is the fitted concentration of half-maximal effect
# Summary of the method: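 Viability of FXR-bla HEK 293T cells is measured by ATP-based CellTiter-Glo luminescence following 16 h compound treatment at 37 C and a prior 2 h room-temperature beta-lactamase substrate step.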
# [11] = qHTS assay to identify small molecule antagonists of the farnesoid-X-receptor (FXR) signaling pathway - cell viability counter screen (AID 743221; active = well fitted cell-killing curve with a large enough effect in the repeat runs, not every such curve was filed as active; note: nearly all actives have a fitted effect of over 50% in size; note: potency is the fitted concentration of half-maximal effect)
# Summary of the method: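 Here viability was scored by luminescence after CellTiter-Glo addition to wells already read for beta-lactamase. Prior treatment: compound plus CDCA (50 uM final), 16 h, 37 C, HEK 293T FXR-bla cells.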
# [12] = target: Vitamin D3 receptor (Homo sapiens) (UniProt P11473); assay: qHTS assay to identify small molecule agonists of the vitamin D receptor (VDR) signaling pathway (AID 743222; calls by dose curve)
# Summary of the method: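 Fluorescence from cleaved LiveBLAzer B/G FRET substrate served as readout. VDR-bla cells had been treated 16 h at 37C with test compounds in DMSO, following a 4 h settling period, and substrate was loaded for 2 h at RT.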
# [13] = target: Vitamin D3 receptor (Homo sapiens) (UniProt P11473); assay: qHTS assay to identify small molecule antagonists of the vitamin D receptor (VDR) signaling pathway (AID 743223; active = well fitted inhibition curve with a large enough effect in the signal ratio in the repeat runs, not every such curve was filed as active; the % refers to the signal ratio)
# Summary of the method: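 Inhibition of agonist-driven VDR signalling is scored in VDR-bla cells: 3 nM final 1alpha,25-dihydroxyvitamin D3 plus compound, 16 h at 37C, then beta-lactamase detection by FRET substrate fluorescence after 2 h.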
# [14] = target: Peroxisome proliferator-activated receptor delta (Homo sapiens) (UniProt Q03181); assay: qHTS assay to identify small molecule agonists of the peroxisome proliferator-activated receptor delta (PPARd) signaling pathway (AID 743212; calls by dose curve)
# Summary of the method: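 Read-out: beta-lactamase FRET fluorescence after 2 h room-temperature incubation with LiveBLAzer B/G substrate. Cells were HEK293H carrying a UAS-bla reporter for PPARd, treated at 37 C with DMSO-dissolved compounds.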
# [15] = target: Peroxisome proliferator-activated receptor delta (Homo sapiens) (UniProt Q03181); assay: qHTS assay to identify small molecule antagonists of the peroxisome proliferator-activated receptor delta (PPARd) signaling pathway (AID 743215; active = well fitted inhibition curve with a large enough effect in the signal ratio in the repeat runs, not every such curve was filed as active; the % refers to the signal ratio;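 note: cells stimulated with agonist L165041 at 300 nM final during compound exposure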; note: potency is the fitted concentration of half-maximal effect)
# Summary of the method: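 Plated HEK293H PPARd-bla cells rested 5 h at 37 C and 5% CO2. Compound, then agonist L165041 at 300 nM final, was added; 17 h at 37 C followed. Substrate loading, 2 h room temperature, fluorescence measured.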
# [16] = target: Bile acid receptor (Homo sapiens) (UniProt Q96RI1); assay: qHTS assay to identify small molecule antagonists of the farnesoid-X-receptor (FXR) signaling pathway (AID 743217; active = well fitted inhibition curve with a large enough effect in the signal ratio in the repeat runs, not every such curve was filed as active; the % refers to the signal ratio; note: potency is the fitted concentration of half-maximal effect)
# Summary of the method: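 Screen of the Tox21 10K library in quantitative HTS format using FXR-UAS-bla HEK 293T reporter cells. Agonist chenodeoxycholic acid, 50 uM final, added with compounds; 16 h incubation at 37 °C; beta-lactamase FRET fluorescence measured.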
# [17] = target: Bile acid receptor (Homo sapiens) (UniProt Q96RI1); assay: qHTS assay to identify small molecule agonists of the farnesoid-X-receptor (FXR) signaling pathway (AID 743220; active = well fitted activation curve with a large enough effect in the signal ratio in the repeat runs, not every such curve was filed as active; the % refers to the signal ratio)
# Summary of the method: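 FXR-UAS-bla HEK 293T cells carrying a UAS-driven beta-lactamase reporter were plated for 5 h at 37C/5% CO2, then exposed to DMSO-dissolved Tox21 10K compounds for 16 h at 37C. A LiveBLAzer B/G FRET substrate was loaded for 2 h at room temperature before fluorescence reading.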
# [18] = target: Peroxisome proliferator-activated receptor gamma (Homo sapiens) (UniProt P37231); assay: qHTS assay to identify small molecule agonists of the peroxisome proliferator-activated receptor gamma (PPARg) signaling pathway (AID 743094; active = well fitted activation curve with a large enough effect in the signal ratio in the repeat runs, not every such curve was filed as active; the % refers to the signal ratio)
# Summary of the method: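 Reporter activation was scored by fluorescence of cleaved LiveBLAzer B/G substrate (1 h, room temperature) in PPARg-bla HEK293H cells previously treated 17 h at 37C with DMSO-dissolved compounds.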
# [19] = target: Peroxisome proliferator-activated receptor gamma (Homo sapiens) (UniProt P37231); assay: qHTS assay to identify small molecule antagonists of the peroxisome proliferator-activated receptor gamma (PPARg) signaling pathway (AID 743191; calls by dose curve; note: nearly all actives have a fitted effect of over 30% in size; note: potency is the fitted concentration of half-maximal effect)
# Summary of the method: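 GeneBLAzer PPARg UAS-bla HEK293H cells, 5 h post-plating, exposed to compounds 17 h at 37C. LiveBLAzer B/G FRET substrate added for 1 h at room temperature; beta-lactamase reporter read by fluorescence intensity.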
# [20] = qHTS assay to identify small molecule antagonists of the peroxisome proliferator-activated receptor gamma (PPARg) signaling pathway - cell viability counter screen (AID 743194); note: potency is the fitted concentration of half-maximal effect; nearly all actives have a fitted effect of over 55% in size
# Summary of the method: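 Cytotoxicity counter screen in PPARg-bla HEK293H cells, same wells as reporter assay. Compounds plus 50 nM rosiglitazone (final) for 17 h at 37 C, then viability read by CellTiter-Glo luminescence.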
# Chain of Vitamin D3 receptor (Homo sapiens) (P11473 whole entry, looked up): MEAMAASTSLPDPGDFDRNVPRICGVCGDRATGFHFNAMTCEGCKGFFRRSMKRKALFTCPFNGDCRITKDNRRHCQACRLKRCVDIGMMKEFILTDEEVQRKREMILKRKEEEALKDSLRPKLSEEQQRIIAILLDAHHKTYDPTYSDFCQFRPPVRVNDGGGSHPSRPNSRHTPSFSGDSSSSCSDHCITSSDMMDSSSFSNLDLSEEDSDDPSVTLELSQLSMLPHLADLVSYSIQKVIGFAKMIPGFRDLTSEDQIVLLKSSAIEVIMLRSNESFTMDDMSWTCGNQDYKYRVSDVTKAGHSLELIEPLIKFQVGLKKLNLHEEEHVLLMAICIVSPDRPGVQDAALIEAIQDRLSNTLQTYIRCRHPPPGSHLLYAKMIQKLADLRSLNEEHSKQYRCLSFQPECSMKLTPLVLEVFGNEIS
# Chain of Peroxisome proliferator-activated receptor delta (Homo sapiens) (Q03181 whole entry, looked up): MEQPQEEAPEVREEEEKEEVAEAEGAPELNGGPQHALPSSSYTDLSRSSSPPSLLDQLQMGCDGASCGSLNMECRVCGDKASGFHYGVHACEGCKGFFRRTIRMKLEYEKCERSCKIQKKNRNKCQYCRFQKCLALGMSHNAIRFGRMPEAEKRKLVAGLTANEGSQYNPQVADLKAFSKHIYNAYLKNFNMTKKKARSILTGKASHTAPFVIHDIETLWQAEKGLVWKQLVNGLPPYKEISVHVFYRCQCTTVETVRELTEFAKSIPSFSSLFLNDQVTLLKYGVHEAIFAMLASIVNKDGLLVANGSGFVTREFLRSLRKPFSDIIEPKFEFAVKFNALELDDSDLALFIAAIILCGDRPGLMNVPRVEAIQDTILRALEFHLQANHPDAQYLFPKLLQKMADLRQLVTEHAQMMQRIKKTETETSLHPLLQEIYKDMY
# Chain of Bile acid receptor (Homo sapiens) (Q96RI1 whole entry, looked up): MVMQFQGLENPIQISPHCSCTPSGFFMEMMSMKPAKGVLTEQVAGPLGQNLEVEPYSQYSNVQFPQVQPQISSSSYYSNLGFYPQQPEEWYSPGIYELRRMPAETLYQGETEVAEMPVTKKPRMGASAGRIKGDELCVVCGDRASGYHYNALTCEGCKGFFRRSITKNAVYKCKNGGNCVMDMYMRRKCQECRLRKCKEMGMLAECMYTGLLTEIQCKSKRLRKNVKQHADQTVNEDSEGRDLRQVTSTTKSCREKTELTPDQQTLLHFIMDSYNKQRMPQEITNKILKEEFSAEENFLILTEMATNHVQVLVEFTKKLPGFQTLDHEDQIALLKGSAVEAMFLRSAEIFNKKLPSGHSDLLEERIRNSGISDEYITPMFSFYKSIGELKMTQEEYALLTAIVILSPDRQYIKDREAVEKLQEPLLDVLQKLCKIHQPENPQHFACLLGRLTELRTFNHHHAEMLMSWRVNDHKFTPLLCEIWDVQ
# Chain of Peroxisome proliferator-activated receptor gamma (Homo sapiens) (P37231 whole entry, looked up): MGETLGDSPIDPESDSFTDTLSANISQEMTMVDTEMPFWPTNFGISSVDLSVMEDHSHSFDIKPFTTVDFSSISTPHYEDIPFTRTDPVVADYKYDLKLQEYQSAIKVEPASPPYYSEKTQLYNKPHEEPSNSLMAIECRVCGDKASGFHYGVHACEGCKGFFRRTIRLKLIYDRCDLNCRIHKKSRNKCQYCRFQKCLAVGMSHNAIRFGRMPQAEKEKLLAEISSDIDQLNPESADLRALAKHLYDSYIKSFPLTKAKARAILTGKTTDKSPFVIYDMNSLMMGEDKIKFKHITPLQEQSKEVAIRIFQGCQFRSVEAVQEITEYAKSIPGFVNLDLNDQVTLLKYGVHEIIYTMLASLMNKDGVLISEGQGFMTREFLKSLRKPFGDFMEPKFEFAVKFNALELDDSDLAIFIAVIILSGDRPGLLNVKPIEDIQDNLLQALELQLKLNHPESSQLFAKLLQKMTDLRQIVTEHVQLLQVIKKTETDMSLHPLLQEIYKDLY
# Chain of Aryl hydrocarbon receptor (Homo sapiens) (P35869 whole entry, looked up): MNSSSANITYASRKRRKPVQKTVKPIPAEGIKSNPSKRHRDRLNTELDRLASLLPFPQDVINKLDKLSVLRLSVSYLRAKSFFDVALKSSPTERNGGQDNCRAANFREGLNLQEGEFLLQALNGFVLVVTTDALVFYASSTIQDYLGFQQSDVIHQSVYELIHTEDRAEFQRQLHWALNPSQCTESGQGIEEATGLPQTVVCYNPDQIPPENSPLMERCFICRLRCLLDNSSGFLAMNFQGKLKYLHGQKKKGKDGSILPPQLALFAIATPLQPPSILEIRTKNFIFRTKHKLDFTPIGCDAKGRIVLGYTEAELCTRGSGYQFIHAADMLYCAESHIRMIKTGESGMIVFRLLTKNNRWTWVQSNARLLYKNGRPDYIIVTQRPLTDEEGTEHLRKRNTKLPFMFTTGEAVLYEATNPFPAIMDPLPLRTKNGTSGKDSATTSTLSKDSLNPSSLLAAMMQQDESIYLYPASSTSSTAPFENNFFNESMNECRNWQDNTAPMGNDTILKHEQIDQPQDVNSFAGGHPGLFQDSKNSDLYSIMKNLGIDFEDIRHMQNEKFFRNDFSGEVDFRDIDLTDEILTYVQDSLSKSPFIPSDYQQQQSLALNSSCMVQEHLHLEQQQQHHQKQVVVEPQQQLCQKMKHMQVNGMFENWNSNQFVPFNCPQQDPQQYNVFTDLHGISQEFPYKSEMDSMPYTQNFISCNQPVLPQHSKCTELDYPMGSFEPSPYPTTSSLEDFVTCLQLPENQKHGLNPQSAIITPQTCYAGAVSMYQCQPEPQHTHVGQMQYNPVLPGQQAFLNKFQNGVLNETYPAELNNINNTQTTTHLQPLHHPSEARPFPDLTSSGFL
compound,measurement,setting,value
C/C=C/C=C/C(=O)O,Potency,[1],inactive
same,Potency,[2],inactive
same,Potency,[3],inactive
same,activation,[4],7.69% [at 8.36 µM] (inactive)
same,Potency,[5],inactive
same,Potency,[6],inactive
same,outcome,[7],inactive
same,Potency,[8],inactive
same,Potency,[9],inactive
same,Potency,[10],inactive
same,Potency,[11],inactive
same,Potency,[12],inactive
same,Potency,[13],inactive
COc1ccc(OC(F)(F)F)cc1CN[C@H]1CCCN[C@H]1c1ccccc1,Potency,[1],inactive
same,Potency,[2],inactive
same,Potency,[3],54.5 µM (active)
same,Potency,[5],27.3 µM (active)
same,Potency,[6],inactive
same,outcome,[7],inactive
same,Potency,[8],43.6 µM (active)
same,Potency,[9],43.6 µM (active)
same,Potency,[10],43.6 µM (active)
same,Potency,[12],inactive
O=C(Nc1ncc([N+](=O)[O-])s1)c1cccs1,Potency,[2],2.98 µM (active)
same,Potency,[3],inactive
same,outcome,[7],inactive
same,Potency,[14],inactive
same,Potency,[15],inactive
same,Potency,[16],inactive
same,outcome,[17],inactive
same,Potency,[12],inactive
same,Potency,[13],inactive
NC(=O)n1c(O)c(C(=O)c2cccs2)c2cc(Cl)ccc21,Potency,[1],inactive
same,Potency,[2],23.7 µM (active)
same,Potency,[3],inactive
same,outcome,[7],inactive
same,Potency,[8],inactive
same,Potency,[10],inactive
same,outcome,[17],inactive
same,Potency,[11],inactive
CC/C(=C(\c1ccccc1)c1ccc(OCCN(C)C)cc1)c1ccccc1,Potency,[1],27.3 µM (active) [middle of 5 runs]
same,Potency,[2],inactive
same,Potency,[3],inactive and 61.6 µM (active)
same,Potency,[5],19.5 µM (active) and 27.3 µM (active) and 26.6 µM (active)
same,Potency,[6],inactive and 35 µM (active) and 43.6 µM (active)
same,outcome,[7],inactive
same,Potency,[9],54.9 µM (active) and 17.5 µM (active)
same,Potency,[11],inactive and 49.4 µM (active) and 54.9 µM (active)
CN1CCc2cccc3c2[C@H]1Cc1ccc(O)c(O)c1-3,Potency,[1],29.8 µM (active) and 24.6 µM (active) and 20.4 µM (active)
same,Potency,[3],inactive and 61.8 µM (active)
same,Potency,[18],inactive
same,Potency,[19],6.49 µM (active)
same,Potency,[20],44.1 µM (active) and 3.65 µM (active)
same,Potency,[5],49.1 µM (active) and 5.74 µM (active)
same,Potency,[6],inactive
same,Potency,[8],49.5 µM (active) and 10.3 µM (active) and 21.1 µM (active)
same,Potency,[14],inactive
same,Potency,[9],49.5 µM (active) and 18.3 µM (active)
same,Potency,[15],55.5 µM (active) and 10.3 µM (active)
same,Potency,[16],39.3 µM (active) and 18.3 µM (active)
same,outcome,[17],inactive
same,Potency,[11],44.1 µM (active) and inactive
same,Potency,[12],inactive
same,Potency,[13],inactive
Oc1ccccc1,Potency,[1],inactive
same,Potency,[2],inactive
same,Potency,[3],inactive
same,Potency,[4],inactive
same,Potency,[5],inactive
same,Potency,[6],inactive
same,Potency,[8],inactive
same,Potency,[9],inactive
same,Potency,[16],inactive
same,Potency,[10],inactive
same,outcome,[17],inactive
same,Potency,[11],inactive
C1=CC2C3C=CC(C3)C2C1 (stereo not drawn),Potency,[1],inactive
same,Potency,[3],inactive
same,Potency,[5],inactive
same,Potency,[6],inactive
same,outcome,[7],inactive
same,Potency,[9],inactive
same,Potency,[11],inactive
Nc1ccc2c(c1)CN1C(=O)c3ccccc3C1=N2,Potency,[5],inactive
same,Potency,[6],inactive
same,outcome,[7],inactive
same,Potency,[8],inactive
same,Potency,[10],inactive
same,outcome,[17],inactive
CC(C)NCC(O)c1ccc(O)c(O)c1 (stereo not drawn),Potency,[1],inactive
same,Potency,[2],inactive
same,Potency,[3],inactive
same,Potency,[4],inactive
same,Potency,[5],inactive
same,Potency,[6],inactive
same,Potency,[8],inactive
same,Potency,[9],inactive
same,Potency,[10],inactive
same,Potency,[11],inactive
same,Potency,[12],inactive
same,Potency,[13],inactive
CN1[C@@H]2CC(OC(=O)[C@H](CO)c3ccccc3)C[C@H]1[C@@H]1O[C@@H]12 (stereo partly drawn),Potency,[1],inactive
same,Potency,[3],inactive
same,Potency,[18],inactive
same,Potency,[19],inactive
same,Potency,[4],inactive
same,Potency,[5],inactive
same,Potency,[6],inactive
same,Potency,[8],inactive
same,Potency,[14],inactive
same,Potency,[9],inactive
same,Potency,[15],inactive
same,Potency,[10],inactive
same,Potency,[11],inactive
same,Potency,[12],inactive
same,Potency,[13],inactive
COc1ccc2cc(S(=O)(=O)N[C@H](CC(=O)N[C@H](Cc3ccc(CN4[C@H](C)CCC[C@@H]4C)cc3)C(=O)N(C)C(C)C)c3ccc4c(c3)OCO4)ccc2c1,Potency,[1],46 µM (active)
same,Potency,[2],inactive
same,Potency,[3],23 µM (active)
same,Potency,[5],18.3 µM (active)
same,Potency,[6],inactive
same,outcome,[7],inactive
same,Potency,[8],14.7 µM (active)
same,Potency,[9],29.2 µM (active)
same,Potency,[10],26.1 µM (active)
same,outcome,[17],inactive
same,Potency,[11],52 µM (active)
same,Potency,[12],inactive
CN[C@H]1CC[C@@H](c2ccc(Cl)c(Cl)c2)c2ccccc21,Potency,[2],inactive
same,Potency,[3],inactive
same,Potency,[5],18.8 µM (active)
same,Potency,[8],21.1 µM (active)
same,Potency,[9],23.7 µM (active)
same,Potency,[10],23.7 µM (active)
same,Potency,[11],26.6 µM (active)
CC(=O)Nc1c(I)c(NC(C)=O)c(I)c(C(=O)O)c1I,Potency,[3],inactive
same,Potency,[4],inactive
same,Potency,[5],inactive
same,Potency,[6],inactive
same,Potency,[8],inactive
same,Potency,[9],inactive
same,Potency,[10],inactive
same,Potency,[11],inactive
